In ChEMBL document CHEMBL3988442, “University of Dundee, Small-Polar-MMV Screening Library” (2021):
For some assays here: Potency and affinity values are given separately.

What was measured:
Parameters in all cases: scale not given: direction of the effect not stated beside the values
[1] = molecular target: Protein translocase subunit SecA (Escherichia coli (strain K12)) (UniProt P10408); assay: Assay to Identify E. coli SecA ATPase Inhibitors; format: functional; conditions: 30 µM
[2] = molecular target: T1, Ubiquitin-activating enzyme e1, putative (Leishmania donovani (strain BPK282A1)) (UniProt E9BSI1); assay: Leishmania donovani Ubiquitin Activating Enzyme (LdE1); format: functional; conditions: 30 µM
T1 sequence (whole entry): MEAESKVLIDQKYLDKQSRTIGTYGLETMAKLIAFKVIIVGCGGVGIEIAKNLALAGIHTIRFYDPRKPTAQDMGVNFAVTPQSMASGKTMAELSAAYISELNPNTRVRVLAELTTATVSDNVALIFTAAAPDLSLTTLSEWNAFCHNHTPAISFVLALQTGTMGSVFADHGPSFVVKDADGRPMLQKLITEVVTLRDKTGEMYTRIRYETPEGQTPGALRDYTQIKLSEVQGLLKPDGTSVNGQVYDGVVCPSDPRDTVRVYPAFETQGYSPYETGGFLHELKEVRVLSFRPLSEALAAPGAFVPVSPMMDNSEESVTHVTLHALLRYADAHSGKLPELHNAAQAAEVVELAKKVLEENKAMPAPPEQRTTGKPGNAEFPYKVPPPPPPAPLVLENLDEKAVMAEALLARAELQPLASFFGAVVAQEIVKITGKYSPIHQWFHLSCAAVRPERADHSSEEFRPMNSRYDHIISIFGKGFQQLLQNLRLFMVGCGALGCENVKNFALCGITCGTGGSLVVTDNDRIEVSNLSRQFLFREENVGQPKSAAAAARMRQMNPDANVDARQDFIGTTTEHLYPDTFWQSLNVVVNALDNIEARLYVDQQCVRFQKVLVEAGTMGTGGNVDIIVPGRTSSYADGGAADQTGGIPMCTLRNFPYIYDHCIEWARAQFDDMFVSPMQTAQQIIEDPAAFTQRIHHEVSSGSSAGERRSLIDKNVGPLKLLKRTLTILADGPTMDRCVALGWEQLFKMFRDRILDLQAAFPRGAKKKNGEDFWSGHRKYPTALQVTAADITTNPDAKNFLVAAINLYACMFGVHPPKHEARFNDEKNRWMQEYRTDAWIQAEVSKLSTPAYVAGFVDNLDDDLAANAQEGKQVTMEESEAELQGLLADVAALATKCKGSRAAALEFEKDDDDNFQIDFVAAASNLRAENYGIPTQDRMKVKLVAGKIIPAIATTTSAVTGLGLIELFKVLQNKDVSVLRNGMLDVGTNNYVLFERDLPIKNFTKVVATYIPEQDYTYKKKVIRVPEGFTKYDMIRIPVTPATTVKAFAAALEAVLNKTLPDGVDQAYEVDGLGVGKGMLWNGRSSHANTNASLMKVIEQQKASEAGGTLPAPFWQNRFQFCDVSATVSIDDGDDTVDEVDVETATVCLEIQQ

[3] = molecular target: AMP-activated protein kinase, AMPK (Homo sapiens) (UniProt P54646+O43741+P54619+Q9UGJ0+Q9Y478+Q13131+Q9UGI9); assay: AMP-dependent Kinase enzyme assay. An in vitro enzyme assay that detects ADP turnover that is directly proportional to AMPK activity. This uses naive AMPK that is activated during the assay with MK-8722; format: functional; conditions: 30 µM
[4] = molecular target: Sialic acid-binding Ig-like lectin 9 (Homo sapiens) (UniProt Q9Y336); assay: Hs-Siglec9 ALPHAscreen SOP 20170721; conditions: 10 µM
Trypanosoma cruzi = assay: Trypanosoma cruzi phosphomannomutase and mannose-1-phosphate guanylyltransferase assay; format: functional; conditions: 10 µM
[5] = molecular target: T2, Arginase-2, mitochondrial (Homo sapiens) (UniProt P78540); assay: in vitro enzyme assay to detect the production of urea directly proportional to the activity of Arginase II; format: functional; conditions: 33.3 µM; further: in the data most compounds retested in dose-response had high values
T2 sequence (whole entry): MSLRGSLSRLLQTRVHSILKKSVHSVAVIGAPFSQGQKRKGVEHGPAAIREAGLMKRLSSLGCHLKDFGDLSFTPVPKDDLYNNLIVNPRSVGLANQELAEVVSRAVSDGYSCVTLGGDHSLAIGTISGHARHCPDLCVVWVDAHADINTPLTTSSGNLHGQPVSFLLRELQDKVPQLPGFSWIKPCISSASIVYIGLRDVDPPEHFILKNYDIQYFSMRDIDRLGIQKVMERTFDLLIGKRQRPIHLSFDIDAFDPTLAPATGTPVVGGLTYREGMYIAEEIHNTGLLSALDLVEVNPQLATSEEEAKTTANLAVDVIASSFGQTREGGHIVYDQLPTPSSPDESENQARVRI

[6] = molecular target: T3, Proteasome subunit beta (Trypanosoma cruzi) (UniProt O96673); assay: Trypanosoma cruzi proteasome chymotrypsin-like activity (TcProtChymo) assay.; further: in the data most compounds retested in dose-response had high values; format: functional; conditions: 9.37 µM
T3 sequence (whole entry): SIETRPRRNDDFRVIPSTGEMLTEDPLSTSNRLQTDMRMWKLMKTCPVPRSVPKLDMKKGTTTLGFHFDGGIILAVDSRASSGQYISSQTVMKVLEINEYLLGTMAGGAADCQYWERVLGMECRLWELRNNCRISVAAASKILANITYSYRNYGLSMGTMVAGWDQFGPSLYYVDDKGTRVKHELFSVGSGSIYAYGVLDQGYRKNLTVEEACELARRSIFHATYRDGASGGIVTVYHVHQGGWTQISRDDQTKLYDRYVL

Homo sapiens = species on record: Homo sapiens; assay: To identify inhibition of the IFN signalling (Jak-Stat) pathway via expression of an eGFP reporter gene under the control of an IFN-stimulated response element (ISRE) containing MxA promoter.; format: functional; conditions: 30 µM
[7] = molecular target: T4, Tyrosyl-tRNA synthetase, putative (Trypanosoma cruzi (strain CL Brener)) (UniProt Q4DSP6); assay: Trypanosoma cruzi tyrosyl tRNA synthetase (TcYRS) _High Tyrosine SOP; format: functional; conditions: 30 µM; further: in the data most compounds retested in dose-response had high values
T4 sequence (whole entry): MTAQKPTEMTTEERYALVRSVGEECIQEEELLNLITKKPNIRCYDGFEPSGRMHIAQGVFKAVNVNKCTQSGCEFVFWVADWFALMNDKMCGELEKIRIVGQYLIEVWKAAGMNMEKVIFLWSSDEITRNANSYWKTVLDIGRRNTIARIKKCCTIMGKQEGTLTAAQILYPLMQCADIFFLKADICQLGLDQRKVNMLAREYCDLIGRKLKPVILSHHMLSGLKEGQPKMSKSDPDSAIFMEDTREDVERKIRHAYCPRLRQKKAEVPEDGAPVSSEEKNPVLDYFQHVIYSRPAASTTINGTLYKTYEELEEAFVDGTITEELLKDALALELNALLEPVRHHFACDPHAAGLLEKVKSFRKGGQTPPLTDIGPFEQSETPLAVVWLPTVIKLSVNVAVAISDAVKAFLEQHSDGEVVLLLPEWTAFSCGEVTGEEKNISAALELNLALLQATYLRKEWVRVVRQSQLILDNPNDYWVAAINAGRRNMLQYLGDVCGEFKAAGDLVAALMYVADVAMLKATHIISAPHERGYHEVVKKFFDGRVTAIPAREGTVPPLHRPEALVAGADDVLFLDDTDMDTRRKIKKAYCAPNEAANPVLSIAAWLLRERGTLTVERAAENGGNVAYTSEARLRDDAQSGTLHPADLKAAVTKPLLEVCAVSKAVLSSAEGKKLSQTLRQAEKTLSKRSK

[8] = molecular target: T4, Tyrosyl-tRNA synthetase, putative (Trypanosoma cruzi (strain CL Brener)); assay: Trypanosoma cruzi tyrosyl tRNA synthetase (TcYRS) SOP; format: functional; conditions: 30 µM
[9] = molecular target: Chromo domain-containing protein 1 (Saccharomyces cerevisiae (strain ATCC 204508 / S288c) (Baker's yeast)) (UniProt P32657); assay: ScCHD-1 Enzyme Inhibition Assay; format: functional; conditions: 30 µM; further: in the data most compounds retested in dose-response had high values
Sequence of Chromo domain-containing protein 1 (Saccharomyces cerevisiae (strain ATCC 204508 / S288c) (Baker's yeast)) (P32657 whole entry, the tested form may be a part): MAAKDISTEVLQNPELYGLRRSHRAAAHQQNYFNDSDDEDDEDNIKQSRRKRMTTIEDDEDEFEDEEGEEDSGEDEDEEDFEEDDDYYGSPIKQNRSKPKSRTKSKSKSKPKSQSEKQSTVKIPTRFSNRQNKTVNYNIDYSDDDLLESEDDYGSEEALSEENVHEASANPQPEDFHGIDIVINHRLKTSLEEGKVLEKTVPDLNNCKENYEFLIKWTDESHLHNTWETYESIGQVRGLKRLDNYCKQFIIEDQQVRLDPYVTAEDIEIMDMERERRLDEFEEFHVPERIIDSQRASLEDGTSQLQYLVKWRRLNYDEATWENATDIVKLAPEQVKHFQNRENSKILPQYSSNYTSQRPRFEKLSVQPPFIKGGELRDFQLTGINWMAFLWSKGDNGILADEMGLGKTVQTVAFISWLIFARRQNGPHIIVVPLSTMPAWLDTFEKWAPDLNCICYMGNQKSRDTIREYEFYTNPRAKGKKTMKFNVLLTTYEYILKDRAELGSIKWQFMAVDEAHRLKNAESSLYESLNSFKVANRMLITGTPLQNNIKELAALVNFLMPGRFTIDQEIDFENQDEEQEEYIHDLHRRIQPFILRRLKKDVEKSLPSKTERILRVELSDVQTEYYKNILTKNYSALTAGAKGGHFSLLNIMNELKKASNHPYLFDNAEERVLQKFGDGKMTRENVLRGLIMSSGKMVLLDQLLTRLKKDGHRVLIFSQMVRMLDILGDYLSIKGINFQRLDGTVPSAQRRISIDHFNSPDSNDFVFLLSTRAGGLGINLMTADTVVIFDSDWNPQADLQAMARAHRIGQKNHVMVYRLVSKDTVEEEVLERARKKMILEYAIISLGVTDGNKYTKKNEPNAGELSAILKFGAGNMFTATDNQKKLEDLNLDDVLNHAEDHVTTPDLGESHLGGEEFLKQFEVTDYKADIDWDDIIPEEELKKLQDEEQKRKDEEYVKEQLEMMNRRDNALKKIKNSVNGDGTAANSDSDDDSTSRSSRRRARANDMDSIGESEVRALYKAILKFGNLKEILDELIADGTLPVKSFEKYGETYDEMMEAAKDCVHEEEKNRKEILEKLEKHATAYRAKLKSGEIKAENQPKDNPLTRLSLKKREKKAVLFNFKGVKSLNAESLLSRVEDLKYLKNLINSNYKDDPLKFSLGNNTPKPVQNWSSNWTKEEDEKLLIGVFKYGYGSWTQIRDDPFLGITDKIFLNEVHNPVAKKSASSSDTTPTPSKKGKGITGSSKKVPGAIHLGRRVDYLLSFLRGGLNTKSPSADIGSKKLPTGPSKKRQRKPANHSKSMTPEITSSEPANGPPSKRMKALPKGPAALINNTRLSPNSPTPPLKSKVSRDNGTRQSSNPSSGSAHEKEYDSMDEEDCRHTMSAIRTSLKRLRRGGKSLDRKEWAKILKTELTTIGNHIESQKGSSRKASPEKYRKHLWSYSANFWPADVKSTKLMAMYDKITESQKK

Sequence of Protein translocase subunit SecA (Escherichia coli (strain K12)) (P10408 whole entry): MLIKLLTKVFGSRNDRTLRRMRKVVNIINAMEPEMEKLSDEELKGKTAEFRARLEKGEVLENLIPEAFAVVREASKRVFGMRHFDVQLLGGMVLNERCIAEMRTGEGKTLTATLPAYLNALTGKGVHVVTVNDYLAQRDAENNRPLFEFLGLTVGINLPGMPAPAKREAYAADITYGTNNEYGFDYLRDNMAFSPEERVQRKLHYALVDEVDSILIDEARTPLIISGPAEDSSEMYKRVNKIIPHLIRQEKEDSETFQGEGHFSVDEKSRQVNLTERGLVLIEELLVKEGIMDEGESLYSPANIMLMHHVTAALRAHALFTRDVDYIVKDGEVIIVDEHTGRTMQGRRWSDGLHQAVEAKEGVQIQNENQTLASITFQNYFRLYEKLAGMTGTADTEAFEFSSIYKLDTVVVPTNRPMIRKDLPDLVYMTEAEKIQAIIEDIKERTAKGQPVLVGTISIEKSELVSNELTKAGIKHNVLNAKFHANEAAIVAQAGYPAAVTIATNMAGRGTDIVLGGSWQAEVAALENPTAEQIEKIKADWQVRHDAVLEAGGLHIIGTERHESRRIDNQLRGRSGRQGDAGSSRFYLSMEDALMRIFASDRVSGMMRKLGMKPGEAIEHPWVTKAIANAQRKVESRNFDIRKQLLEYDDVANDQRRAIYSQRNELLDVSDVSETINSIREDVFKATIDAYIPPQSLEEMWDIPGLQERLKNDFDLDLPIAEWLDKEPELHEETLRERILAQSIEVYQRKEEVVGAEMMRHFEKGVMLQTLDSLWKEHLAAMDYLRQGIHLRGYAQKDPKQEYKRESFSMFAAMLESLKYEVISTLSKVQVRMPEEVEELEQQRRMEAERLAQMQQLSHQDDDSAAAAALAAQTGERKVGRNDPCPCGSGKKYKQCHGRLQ
Sequence of Sialic acid-binding Ig-like lectin 9 (Homo sapiens) (Q9Y336 whole entry): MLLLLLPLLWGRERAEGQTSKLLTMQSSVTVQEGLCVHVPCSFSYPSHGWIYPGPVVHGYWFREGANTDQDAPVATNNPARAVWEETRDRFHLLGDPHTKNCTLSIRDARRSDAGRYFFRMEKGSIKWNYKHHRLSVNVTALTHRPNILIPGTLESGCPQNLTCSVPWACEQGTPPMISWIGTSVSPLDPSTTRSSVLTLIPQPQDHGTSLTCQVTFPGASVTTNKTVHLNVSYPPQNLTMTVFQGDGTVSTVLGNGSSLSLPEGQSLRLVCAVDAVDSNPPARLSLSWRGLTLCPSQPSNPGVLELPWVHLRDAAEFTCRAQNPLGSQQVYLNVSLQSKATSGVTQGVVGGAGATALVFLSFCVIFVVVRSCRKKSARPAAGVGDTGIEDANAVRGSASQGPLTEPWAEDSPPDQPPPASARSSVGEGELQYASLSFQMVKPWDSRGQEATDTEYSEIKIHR

SMILES	Percent Effect [1]	Percent Effect [2]	Percent Effect [3]	Percent Effect [4]	Percent Effect (Trypanosoma cruzi)	Percent Effect [5]	Percent Effect [6]	Percent Effect (Homo sapiens)	Percent Effect [7]	Percent Effect [8]	Percent Effect [9]
CCOc1cc(C(=O)N2CCCC(c3cc(C(N)=O)[nH]n3)C2)ccn1 (configuration not stated)	-4.21%	10.5%	5.83%	-2.38%	7.94%	0%	5.5%	-0.364%	3.45%	16.1%	-0.329%
Cc1ncsc1CN1C[C@H](C(=O)N2CCCO2)[C@@H]2CCO[C@@H]2C1	-2.57%	-8.22%	-4.3%	10.2%	7.74%	-7.58%	16.5%	-2.42%	5.21%	3.7%	-1.86%
Cc1cc(CN(C)C2CCCN(Cc3noc(C4CC4)n3)C2)no1 (configuration not stated)	-2.13%	15.8%	-10.8%	-8.06%	-9.62%	-1.8%	12.4%	15.9%	1.48%	3.7%	-9.14%
Cc1ncccc1NC(=O)[C@H]1C[C@@H]2CCN(Cc3nccs3)C[C@@H]2O1	0.0943%	10.8%	6.53%	-5.38%	0.293%	2.23%	24.4%	1.37%	7.57%	17.9%	-3.63%
O=C(c1cccc2[nH]ncc12)N1CCCC1c1noc(C2CC2)n1 (configuration not stated)	0.141%	20.2%	1.95%	-11.1%	-3.31%	8.74%	7.29%	24.4%	5.42%	11.4%	-8.01%
O=C(NCC1(CO)CC1)c1cccc2ccccc12	-5.68%	2.74%	20.9%	-5.02%	-4.9%	-0.455%	10.7%	0.244%	6.45%	2.5%	-1.94%
CC(Cn1cccn1)NC(=O)Nc1nnc(C2CC2)s1 (configuration not stated)	-8.16%	13%	2.37%	7.36%	1.12%	-0.356%	-0.845%	10.7%	7.77%	12.2%	-5.78%
CNS(=O)(=O)c1ccc(CNC(=O)NCC2CCCO2)cc1 (configuration not stated)	-5%	13%	16.9%	-9.06%	1.67%	-2.74%	12.8%	14.9%	0.952%	18.8%	-17.3%
O=C(Nc1cn[nH]c1)c1ccc(O)nc1	-0.619%	13.2%	4.46%	12.7%	2.82%	-0.766%	5.68%	1.45%	8.33%	21.9%	-8.54%
CC(O)CN1CCN(Cc2cccc(C(=O)N(C)C)c2)CC1 (configuration not stated)	-4.84%	-141%	-53.4%	5.64%	1.02%	-3.51%	-4.31%	5.72%	5.94%	3.66%	9.61%
O=C(NCC1CC1)C1CN(C(=O)c2cccnc2)CC12CCOCC2 (configuration not stated)	-0.919%	13%	2.21%	6.47%	-0.296%	-0.645%	13.6%	18.6%	5.29%	14.1%	-4.19%
Cc1nn(C)c(C)c1C1CCCN1Cc1noc(C2CC2)n1 (configuration not stated)	2%	15.8%	-5.38%	-11.5%	-8.87%	3.96%	15.5%	8.86%	8.37%	6.17%	-6.57%
CN(C)CC(=O)N1CCCC2(CCC(=O)N(CCc3c[nH]cn3)C2)C1 (configuration not stated)	-1.9%	15.6%	-0.193%	10.6%	1.48%	-45.5%	11%	-2.33%	9.68%	16.1%	-1.67%
Cc1cc(CN2CCN(C(=O)C(C)C)[C@@H]3CS(=O)(=O)C[C@@H]32)ccc1F	-4.05%	6.94%	-6.22%	-3.08%	-0.486%	5.3%	14.7%	-3.72%	7.37%	12.8%	-2.86%
O=C(NCc1ccccn1)[C@@H]1COC[C@H]2CN(C3CCOCC3)C[C@H]21	4.15%	8.11%	9.79%	-14%	-7.33%	4.78%	12.7%	11.2%	5.41%	10.3%	-2.43%
Cn1cccc1C(=O)N1CCN(CC2CC2)c2ncccc2C1	-6.82%	10.7%	-5.74%	2.72%	2.7%	-56.8%	7.18%	3.32%	1.04%	10%	-4.08%
CCNC(=O)c1ccoc1CN1c2ccccc2CC1C (configuration not stated)	-3.54%	2.74%	7.91%	9.27%	-3.97%	2.4%	12.4%	5.41%	4.17%	11.1%	1.31%
O=C(C1CCCc2[nH]ncc21)N1CCCCCC1 (configuration not stated)	-3.72%	5.41%	-4.75%	2.71%	-2.64%	-1.24%	11.2%	0.454%	2.15%	6.17%	-3.22%
O=c1oc(-c2cccs2)nn1CC(O)c1ccccc1 (configuration not stated)	-3.18%	8%	-5.55%	2.71%	0.292%	-27.6%	5.58%	7.94%	10.4%	16.1%	-4.32%
CCS(=O)(=O)c1ccccc1C(=O)NCc1ccnc(N(C)C)c1	-2.2%	28.6%	-10.1%	2.33%	2.62%	4.27%	14%	4.01%	9.71%	24.4%	-10.5%
c1ncc(Nc2nccc(C3CCCCN3CC3CCCCC3)n2)cn1 (configuration not stated)	-4.71%	13.3%	10.8%	-4.81%	-0.591%	3.5%	10.5%	21.9%	2.13%	11.5%	-6.48%
O=C(NCc1ccccc1CN1CCC(O)CC1)Nc1ccncc1	5.78%	10.8%	-5.37%	6.21%	-5.21%	0%	16.2%	28%	6.88%	14.6%	-3.29%
